Experimental data reported in PubChem BioAssay.
Active and inactive are the calls of the source.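 Rule for the calls, unless noted: active = visual image review flags a hit and inhibition of aggregation exceeds 20%; inconclusive = visual hit but inhibition at or below 20%; inactive = no hit on visual image review.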

Tests used:
[1] = inhibitors of TNFa-induced NFkB p65 translocation, primary screen, imaging, HUVEC, MLSMR starter and 10KST1 sets (AID 438;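 active = inhibition above 20% together with a positive visual image hit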;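 note: compound added about 3h40 before a 20 min TNFalpha stimulation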;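 for inhibition: signal is the nuclear over cytoplasmic p65 intensity ratio per well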); settings: HUVEC TNFa-induced p65 nuclear translocation; cell count: measured here: nuclei count (cytotoxicity indicator), at 2.08 µM; inhibition: at 2 µM, stronger effect = higher value, 0% TNFa-plus-vehicle, 100% no-TNFa wells
[2] = inhibitors of mutant huntingtin aggregation, primary screen, imaging, exon1htt(103Q)mCFP cells, high-content imaging (AID 483); settings: exon1htt(103Q)mCFP cell line, aggregate imaging, at 2 µM; inhibition of aggregation: stronger effect = higher value; nuclei count: measured here: cell count, toxicity;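 note: compound exposure lasted 3 days before fixation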;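 for nuclei count: percent of the per-plate median nuclei count of sample wells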
[3] = inhibitors of E-selectin induction by TNFa, primary screen, imaging, HUVEC, immunofluorescence, MLSMR starter and 10KST1 sets (AID 487;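 active = visually confirmed hit in the image check and inhibition above 20%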;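 for inhibition: signal is fraction of cell area covered by stained E-selectin grains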;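 for nuclei count: 100% = median nuclei count of all wells on the same plate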); settings: HUVEC TNFalpha-induced E-selectin immunofluorescence imaging, at 2 µM; inhibition: stronger effect = higher value; nuclei count: measured here: cell number, toxicity
[4] = molecular target: Voltage-gated potassium channel subunit beta-2 (Rattus norvegicus) (UniProt P62483); experiment: KvBeta enzyme negative modulators, primary screen, biochemical, NADPH fluorescence (AID 622;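 active = fluorescence slope higher than the sample average by over 3 SD, cut at about -0.22 in these data, passing the limit was not always enough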;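 note: slope of raw intensity against log time taken from 70 to 1610 s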); settings: recombinant KvBeta, 4-cyanobenzaldehyde reduction, at 10 µM, stronger effect = higher value
Voltage-gated potassium channel subunit beta-2 (Rattus norvegicus), sequence (P62483 whole entry, looked up): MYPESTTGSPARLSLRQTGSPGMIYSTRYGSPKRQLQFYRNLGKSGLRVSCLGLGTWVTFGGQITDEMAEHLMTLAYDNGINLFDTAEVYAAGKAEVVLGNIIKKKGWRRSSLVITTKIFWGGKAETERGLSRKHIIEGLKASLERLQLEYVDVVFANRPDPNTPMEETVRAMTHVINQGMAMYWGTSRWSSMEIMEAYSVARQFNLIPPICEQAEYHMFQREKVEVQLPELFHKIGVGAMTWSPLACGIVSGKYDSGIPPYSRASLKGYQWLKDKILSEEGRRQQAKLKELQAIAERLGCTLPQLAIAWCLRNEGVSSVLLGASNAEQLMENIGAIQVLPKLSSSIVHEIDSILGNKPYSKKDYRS

[5] = molecular target: Voltage-gated potassium channel subunit beta-2 (Rattus norvegicus) (UniProt P62483); experiment: KvBeta positive modulators, primary screen, biochemical, NADPH fluorescence (AID 623;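 active = NADPH fluorescence slope more negative than the mean of all samples by about 3 SD, 99.7% confidence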;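 note: fluorescence intensity change per second fitted from 20 to 320 s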); settings: Recombinant KvBeta, NADPH fluorescence decrease slope, 10 min; at 10 µM; stronger effect = lower value
[6] = molecular target: Alpha-2C adrenergic receptor (Homo sapiens) (UniProt P18825); experiment: modulators of alpha2C/GIRK thallium flux, primary screen, cell-based, HEK293 alpha2C/GIRK1/2 (AID 624;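 active = fluorescence slope after compound addition differing from the mean of all screened samples at 99.7% confidence, in either direction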;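 note: slope of fluorescence ratio to pre-addition baseline per second over 15 to 24 s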); settings: thallium flux BTC fluorescence, at 10 µM, actives lie on both sides
Alpha-2C adrenergic receptor (Homo sapiens), sequence (P18825 whole entry, looked up): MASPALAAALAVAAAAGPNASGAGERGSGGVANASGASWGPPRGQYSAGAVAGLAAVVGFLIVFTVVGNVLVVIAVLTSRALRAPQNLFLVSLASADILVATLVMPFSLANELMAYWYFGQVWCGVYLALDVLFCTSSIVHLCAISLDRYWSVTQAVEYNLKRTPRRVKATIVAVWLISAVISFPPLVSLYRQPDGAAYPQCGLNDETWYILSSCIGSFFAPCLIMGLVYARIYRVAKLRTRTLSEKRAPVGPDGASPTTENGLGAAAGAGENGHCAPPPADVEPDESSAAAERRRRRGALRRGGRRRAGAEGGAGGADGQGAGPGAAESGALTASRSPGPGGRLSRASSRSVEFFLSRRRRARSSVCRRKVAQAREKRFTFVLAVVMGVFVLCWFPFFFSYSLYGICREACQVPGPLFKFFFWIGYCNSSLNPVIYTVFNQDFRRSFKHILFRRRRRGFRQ

[7] = inhibitors of Sendai virus-induced IRF3 signaling, primary screen, TLR/RLR signaling modifier project, cell-based, Sendai virus stimulus, luciferase, 10K MLSCN set (AID 602276;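 active = inhibition at or above 50% at 10 µM; inactive = inhibition below 50%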;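 note: firefly luciferase from ISG56 promoter only with Renilla not read in this screen; 0% = Sendai virus plus DMSO and 100% = medium plus DMSO without virus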); settings: HEK293 RL24 IRF3 luciferase reporter, at 10 µM, stronger effect = higher value
[8] = inhibitors of poly I:C-induced TLR3 signaling, primary screen, cell-based, poly I:C stimulus, luciferase, 10K MLSCN set (AID 602277;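 active = inhibition of the reporter signal at or above 50%; inactive = inhibition below 50%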); settings: HEK293-TLR3 RL24 IRF3 luciferase reporter, at 10 µM, stronger effect = higher value

O=C(CCN1C(=O)c2ccccc2C1=O)Nc1ccc(F)cc1
cell count [1]: 442
inhibition [1]: 4.9% (inactive)
inhibition of aggregation [2]: -0.3% (inactive)
nuclei count [2]: 117%
inhibition [3]: 14.4% (inactive)
nuclei count [3]: 109%
fluorescence slope [4]: -0.375 (inactive)
NADPH fluorescence slope [5]: 4.4e-06 (inactive)
slope [6]: 0.00394 (inactive)
inhibition [7]: 9.91% (inactive)
inhibition [8]: 13.8% (inactive)

COC(=O)NCC(c1cccnc1)N1CCOCC1 (stereo not drawn)
cell count [1]: 605
inhibition [1]: -11% (inactive)
inhibition of aggregation [2]: 16.6% (inactive)
nuclei count [2]: 97.8%
inhibition [3]: -24% (inactive)
nuclei count [3]: 105%
fluorescence slope [4]: -0.589 (inactive)
NADPH fluorescence slope [5]: -3.5e-05 (inactive)
slope [6]: 0.0059 (inactive)
inhibition [7]: -1.28% (inactive)
inhibition [8]: 16.1% (inactive)

CC1(C)CN=C(N2CCN(c3ncnc4sc5c(c34)CCCC5)CC2)S1
cell count [1]: 395
inhibition [1]: 4.1% (inactive)
inhibition of aggregation [2]: -0.4% (inactive)
nuclei count [2]: 80.5%
inhibition [3]: -28.7% (inactive)
nuclei count [3]: 113%
fluorescence slope [4]: -0.379 (inactive)
NADPH fluorescence slope [5]: -4.9e-05 (inactive)
slope [6]: 0.0035 (inactive)
inhibition [7]: 6.95% (inactive)
inhibition [8]: 5.35% (inactive)

O=C(CC(CC(=O)c1ccccc1)C(=O)O)c1ccccc1
cell count [1]: 393
inhibition [1]: 8.7% (inactive)
inhibition of aggregation [2]: -4.6% (inactive)
nuclei count [2]: 91.9%
inhibition [3]: -52.5% (inactive)
nuclei count [3]: 109%
fluorescence slope [4]: -0.525 (inactive)
NADPH fluorescence slope [5]: -3.8e-05 (inactive)
slope [6]: 0.0059 (inactive)
inhibition [7]: -0.637% (inactive)
inhibition [8]: -0.177% (inactive)

Cc1cccc(-n2nnnc2SCc2csc(-c3ccccc3)n2)c1
cell count [1]: 413
inhibition [1]: 2.9% (inactive)
inhibition of aggregation [2]: -8.3% (inactive)
nuclei count [2]: 125%
inhibition [3]: -106% (inactive)
nuclei count [3]: 127%
fluorescence slope [4]: -0.502 (inactive)
NADPH fluorescence slope [5]: -3.3e-05 (inactive)
slope [6]: 0.00568 (inactive)
inhibition [7]: 9.28% (inactive)
inhibition [8]: 6.25% (inactive)

Cc1ccc(NC(=O)COS(=O)c2ccc(C)cc2)cc1 (stereo not drawn)
cell count [1]: 420
inhibition [1]: 5.8% (inactive)
inhibition of aggregation [2]: 2.9% (inactive)
nuclei count [2]: 94.3%
inhibition [3]: -11.2% (inactive)
nuclei count [3]: 125%
fluorescence slope [4]: -0.58 (inactive)
NADPH fluorescence slope [5]: -2e-05 (inactive)
slope [6]: 0.00583 (inactive)
inhibition [7]: 6.94% (inactive)
inhibition [8]: -1.39% (inactive)

COc1ccc(S(=O)(=O)Cc2ccc(C(=O)N3CCOCC3)o2)cc1
cell count [1]: 551
inhibition [1]: -0.2% (inactive)
inhibition of aggregation [2]: -10.7% (inactive)
nuclei count [2]: 93%
inhibition [3]: -79.8% (inactive)
nuclei count [3]: 105%
fluorescence slope [4]: -0.615 (inactive)
NADPH fluorescence slope [5]: -2.5e-05 (inactive)
slope [6]: 0.0067 (inactive)
inhibition [7]: 8.1% (inactive)
inhibition [8]: 19.3% (inactive)

O=C(Nc1cccc(Cl)c1)N1CCN(c2ncccn2)CC1
cell count [1]: 334
inhibition [1]: 2% (inactive)
inhibition of aggregation [2]: 21% (inactive)
nuclei count [2]: 94.1%
inhibition [3]: 19.1% (inactive)
nuclei count [3]: 84.8%
fluorescence slope [4]: -0.53 (inactive)
NADPH fluorescence slope [5]: 4.6e-05 (inactive)
slope [6]: 0.00446 (inactive)
inhibition [7]: -23.1% (inactive)
inhibition [8]: -47% (inactive)

Cc1cc(C)c(OCC(=O)Nc2cccc(O)c2)cc1C
cell count [1]: 252
inhibition [1]: -14.9% (inactive)
inhibition of aggregation [2]: 46.4% (active)
nuclei count [2]: 40.4%
inhibition [3]: -20.3% (inactive)
nuclei count [3]: 102%
fluorescence slope [4]: -0.44 (inactive)
NADPH fluorescence slope [5]: -8.2e-06 (inactive)
slope [6]: 0.0065 (inactive)
inhibition [7]: 16.6% (inactive)
inhibition [8]: 11.6% (inactive)

CSCC[C@@H](Nc1nc(-c2ccccc2)nc2c1oc1ccccc12)C(=O)O
cell count [1]: 322
inhibition [1]: 1.9% (inactive)
inhibition of aggregation [2]: -20.9% (inactive)
nuclei count [2]: 83.4%
inhibition [3]: -92.1% (inactive)
nuclei count [3]: 123%
fluorescence slope [4]: -0.442 (inactive)
NADPH fluorescence slope [5]: 9.3e-06 (inactive)
slope [6]: 0.00719 (inactive)
inhibition [7]: 4.35% (inactive)
inhibition [8]: 41% (inactive)

CCN1CCN(C(=O)c2cc3c(=O)n(C)c4ccccc4c3n2C)CC1
cell count [1]: 601
inhibition [1]: 20.7% (inactive)
inhibition of aggregation [2]: -10.2% (inactive)
nuclei count [2]: 102%
inhibition [3]: -89.4% (inactive)
nuclei count [3]: 126%
fluorescence slope [4]: -0.583 (inactive)
NADPH fluorescence slope [5]: -1.9e-05 (inactive)
slope [6]: 0.00682 (inactive)
inhibition [7]: 2.73% (inactive)
inhibition [8]: 32.2% (inactive)

COc1ccc(CCNC(=O)CSc2nnnn2-c2ccccc2OC)cc1OC
cell count [1]: 681
inhibition [1]: -1.1% (inactive)
inhibition of aggregation [2]: 1.5% (inactive)
nuclei count [2]: 106%
inhibition [3]: -10.8% (inactive)
nuclei count [3]: 109%
fluorescence slope [4]: -0.531 (inactive)
NADPH fluorescence slope [5]: -5.1e-05 (inactive)
slope [6]: 0.00687 (inactive)
inhibition [7]: 15.3% (inactive)
inhibition [8]: 31.8% (inactive)

O=C(NCc1ccco1)c1cccc(-c2nnc(-c3ccccc3)o2)c1
cell count [1]: 320
inhibition [1]: -6% (inactive)
inhibition of aggregation [2]: 5.1% (inactive)
nuclei count [2]: 122%
inhibition [3]: -78.1% (inactive)
nuclei count [3]: 124%
fluorescence slope [4]: -0.422 (inactive)
NADPH fluorescence slope [5]: -6.2e-05 (inactive)
slope [6]: 0.00529 (inactive)
inhibition [7]: 18.5% (inactive)
inhibition [8]: -23.1% (inactive)
